Compounds without any hit were thinned out: in the full panel of roughly 83,000, 20% have a hit.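 Negative percent growth values reflect cell death: -40 means 40% of the cells present at the start died, and -100 means all died.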 Values without a mark were called inactive. Active and inactive are the calls of the source. How the source made its calls: active means growth percent below 10; inactive means the rest.
Test system: NCI-H226 lung
Test: NCI-60 one-dose screen, 48 h (100 = growth as untreated, 0 = no growth, -100 = all killed)
Settings: 10 µM

| Structure (SMILES) | growth |
| --- | --- |
| COCCOC(=O)NC(=O)Nc1ccc(C(=O)c2ccc(Cl)cc2)cc1 | 46.2% |
| Cc1cnc(C=O)c2cccc([N+](=O)[O-])c12 | 77.7% |
| COc1ccc(-c2nc(SCC(=O)c3ccc(Br)cc3)[nH]c(=O)c2C#N)cc1 | 98.1% |
| COc1cccc2c1C(=O)c1c(O)c3c(c(O)c1C2=O)C[C@@](O)(C(=O)COC(=O)c1ccccc1)C[C@@H]3OC1CC(N)C(O)C(C)O1 (some centres undefined) | -71.9% (active) |
| Fc1ccc2[nH]c3c(NCCCN4CCOCC4)ncnc3c2c1 | 62.2% |
| CC(C)c1[nH]nc2c(NCc3ccc(-c4ccccn4)cc3)nc(SCCN)nc12 | -0.633% (active) |
| COc1ccc(NC(=O)CCn2cnc3c(cc(-c4ccccc4)n3-c3ccccc3)c2=O)cc1 | 88.8% |
| CNC(=O)c1cc(Oc2ccc(NC(=O)Nc3ccc(Cl)c(OC4CCCCC4)c3)c(F)c2)ccn1 | 48.4% |
| CCCCCCCCCCCCCCCCn1cc[n+](C)c1 | -60.5% (active) |
| O=C1/C(=C/c2cccs2)CCC/C1=C\c1cccs1 | 80.9% |
| COC(=O)C1(C(=O)OC)C2C(=O)C3C(C21)C3(C(=O)OC(C)(C)C)C(=O)OC(C)(C)C (centres undefined) | 89.5% |
| COc1ccc(Cn2cc3c(c2-c2ccccc2)CC(C)(C)c2cnoc2-3)cc1 | 52.4% |
| CC(C)C[C@H](NC(=O)Cn1ccc2ccccc2c1=O)B(O)O | 11.5% |
| Cc1cc(Nc2cccc(F)c2)nc(NCc2ccccc2)n1 | 40.4% |
